Screening data: PubChem, Broad Institute
Shh pathway inh – Hedgehog pathway signaling inhibitors, primary screen, luminescence, Shh-LIGHT2 cells, Gli-luciferase. Shh-LIGHT2 Gli-luciferase reporter, 30 h. inhibition, % (test concentration not listed). 2.1% of 22,000 active;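 active = mean inhibition across valid replicates above about 65%, limit read from the data; inconclusive = mean under the limit, yet half or more replicates past it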;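 also: pathway switched on by Shh-conditioned medium diluted 1 in 25 in low serum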
NOMO-1 viab – NOMO-1 AML cell viability reduction, primary screen, STK33 inhibitor project, CellTiter-Glo luminescence; inhibition, % (test concentration not listed); 7.5% of 37,000 active; NOMO-1 AML viability, 72 h; AID 2330, 2010; in the data active = inhibition above about 80%; inconclusive = no clear call, values can overlap the other calls
PD-1 reversal – activators reversing PD-1 mediated T-cell inhibition, primary screen, luminescence, primary human CD4 T cells, PD-L1 beads; CellTiter-Glo 96 h; activation, % (test concentration not listed); 29,000 tested, under 10 active; call rule not given here;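 also: 0% = median vehicle wells and 100% = positive control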
* marks the source's active call; other numbers are inactive results; u = inconclusive; x = not tested or not shown. Most compounds without a hit are left out; they make up all but 7.7% or so of the library.

SMILES	Shh pathway inh	NOMO-1 viab	PD-1 reversal
COc1ccc(NC(=O)c2cccc(C)c2)c(OC)c1	-47.2	13.7	1.4
C[C@@H]1CN([C@@H](C)CO)C(=O)c2cc(NC(=O)Cc3cn(C)c4ccccc34)ccc2O[C@@H]1CN(C)Cc1ccc(Cl)c(Cl)c1	x	92.1*	-3.9
C[C@@H]1CN([C@H](C)CO)C(=O)c2cccc(NC(=O)Nc3ccc4c(c3)OCO4)c2O[C@H]1CN(C)Cc1ccc(C(F)(F)F)cc1	2.7	103.7*	x
C[C@@H]1CN([C@@H](C)CO)C(=O)c2cc(NC(=O)Nc3ccc(C(F)(F)F)cc3)ccc2O[C@@H]1CN(C)C(=O)Nc1ccc(C(F)(F)F)cc1	30.8	113.6*	-5.9
CC(=O)c1cccc(NC(=O)CSc2ncnc3sc(C)c(C)c23)c1	x	29.7	-1.6
COc1ccc(N(C(C)C(=O)Nc2ccc(Br)cc2F)S(C)(=O)=O)cc1 (configuration not stated)	x	6.0	-0.6
COc1ccc(NC(=O)Nc2ccc3c(c2)CC(=O)N([C@@H](C)CO)C[C@H](C)[C@H](CN(C)Cc2ccncc2)O3)cc1	23.7	-0.2	-0.9
Cc1ccc2nc(-c3ccccn3)cc(C(=O)NCc3cnn(C)c3)c2c1	x	23.4	x
CC(C)C1=CCC(C)/C(=C\c2ccc(Cl)cc2)C1=O (configuration not stated)	x	3.7	0.6
Cc1ccc(S(=O)(=O)N(C)C[C@H]2Oc3c(NC(=O)NC4CCCCC4)cccc3C(=O)N([C@H](C)CO)C[C@H]2C)cc1	-3.1	41.0	-0.9
COC(=O)c1cccc(NC(=O)CN(c2ccc(F)cc2)S(C)(=O)=O)c1C	x	109.5*	x
COc1ccccc1OCC(=O)Nc1ccc(C)cc1[N+](=O)[O-]	x	22.6	-0.6
CCOc1ccccc1C(=O)Oc1c(S(=O)(=O)c2ccc(C)cc2)c(C)nn1-c1ccccc1	x	103.3*	x
Cc1ccc(S(=O)(=O)NCC(=O)Nc2ccc(C(N)=O)cc2)cc1	x	-1.2	2.6
COc1ccc(C(NC(=O)c2ccccc2)c2ccc3cccnc3c2O)c(OC)c1 (configuration not stated)	x	109.0*	-9.3
COC(=O)C(O)(c1ccc(NC(=S)NC(=O)c2ccc(Cl)cc2Cl)c(OC)c1)C(F)(F)F (configuration not stated)	x	123.5*	-5.9
N#CC1CN(CCc2ccccc2)CN(CCc2ccccc2)C1	68.6*	111.4*	-6.2
CC(=O)c1ccc(NC(=O)CN(C)S(=O)(=O)c2ccc(Br)cc2)cc1	x	19.4	-1.3
c1ccc2[nH]c(SCCSc3nc4ccccc4[nH]3)nc2c1	x	83.3*	0.7
Nc1ccc(S(=O)(=O)C(F)(F)F)cc1	-3.3	-8.5	-0.1
CCCCCC1OC2=C(C(=O)N(OC)C2CSCC(O)C(=O)O)C(O)C1(C)O (configuration not stated)	9.1	41.3	-0.5
COc1ccc2c(c1)CCC1C2CC[C@@]2(C)C1CC[C@@H]2O (some centres not stated)	4.7	5.6	x
C=C1C(=O)O[C@@H]2C[C@@]3(C)CC(=O)C=C(C)C3C[C@H]12 (some centres not stated)	50.6	119.5*	-6.4
Cc1ccc(S(=O)(=O)Nc2ccc3c(c2)CC(=O)N([C@@H](C)CO)C[C@H](C)[C@H](CN(C)Cc2ccc(Cl)c(Cl)c2)O3)cc1	-32.8	71.4	1.3
C[C@@H]1CN([C@H](C)CO)C(=O)c2cccc(NC(=O)Nc3ccccc3)c2O[C@@H]1CN(C)Cc1ccc(C(=O)O)cc1	-7.0	-18.4	x
SMILES	Shh pathway inh	NOMO-1 viab	PD-1 reversal
COC(=O)C1=C(Nc2ccc(F)cc2F)CSC1	-0.9	-1.4	-0.8
Cc1ccc(S(=O)(=O)N(C)C[C@@H]2Oc3ccc(NC(=O)NC4CCCCC4)cc3CC(=O)N([C@@H](C)CO)C[C@@H]2C)cc1	x	116.2*	-0.1
CCOC(=O)c1cnc2c(c(C3CC3)nn2C)c1N1CCOCC1	x	4.0	0.0
C[C@@H]1CN([C@H](C)CO)C(=O)c2cccc(NC(=O)Nc3ccc(C(F)(F)F)cc3)c2O[C@H]1CN(C)Cc1ccc2c(c1)OCO2	19.8	104.2*	-7.8
Cc1ccc2[nH]c(C)c(CCC(=O)O)c(=O)c2c1	x	-10.3	1.2
COC(=O)c1cccc(NC(=O)CSc2nnc(-c3cc(OC)cc(OC)c3)o2)c1	x	-4.0	1.2
C[C@H](CO)N1C[C@H](C)[C@@H](CN(C)C(=O)Nc2ccc(C(F)(F)F)cc2)Oc2ccc(NC(=O)Nc3ccccc3)cc2C1=O	-31.3	2.1	x
C[C@@H]1CN([C@@H](C)CO)C(=O)Cc2cc(NC(=O)Cc3cn(C)c4ccccc34)ccc2O[C@@H]1CN(C)Cc1ccc(Cl)c(Cl)c1	-19.9	107.3*	-3.6
Cc1c(CCC(=O)O)c(=O)oc2cc(OCc3ccc(Cl)c(Cl)c3)ccc12	x	15.5	-1.1
COc1ccc(NC(=O)Nc2ccc3c(c2)CC(=O)N([C@H](C)CO)C[C@@H](C)[C@@H](CN(C)S(=O)(=O)c2ccc(OC)cc2)O3)cc1	12.8	-14.0	x
C[C@@H]1CN([C@H](C)CO)C(=O)Cc2cc(NS(=O)(=O)c3ccc(Cl)cc3)ccc2O[C@H]1CN(C)Cc1ccc(C(=O)Nc2ccccc2N)cc1	x	62.4	-1.7
O=c1oc(-c2cccnc2)nc2sc3c(c12)CCCCC3	-42.6	21.5	-0.1
N#Cc1ccccc1NC(=O)CS(=O)(=O)Cc1ccccc1	x	-6.1	-1.1
C=C(C)[C@@H]1CC[C@]2(C(=O)O)CC[C@]3(C)[C@H](CC[C@@H]4[C@@]5(C)CC[C@H](O)C(C)(C)[C@@H]5CC[C@]43C)[C@@H]12	-2.9	105.2*	x
CC(=O)c1ccc(OC(=O)CCCN2C(=O)c3ccccc3C2=O)cc1	x	-9.1	x
Cn1nc(-c2ccc(OCC(=O)Nc3cccnc3)cc2)c2ccccc2c1=O	x	62.7	-1.9
C[C@@H]1CN([C@@H](C)CO)C(=O)Cc2cc(NS(=O)(=O)c3ccccc3)ccc2O[C@@H]1CN(C)Cc1ccc(Oc2ccccc2)cc1	12.0	63.4	x
C[C@H]1CN([C@@H](C)CO)C(=O)Cc2cc(NC(=O)Nc3ccc(F)cc3)ccc2O[C@@H]1CN(C)CC1CCCCC1	6.7	98.7*	1.1
O=C(CN1C(=O)C2C3C=CC(C4CC34)C2C1=O)Nc1ccc(Oc2ccccc2Cl)cc1 (configuration not stated)	x	-0.8	x
CC1=CC(=O)C2C(C)(C)CCC[C@]2(C)[C@@]1(O)CCc1ccoc1 (some centres not stated)	30.5	95.8*	x
COc1cc(OC)cc(-c2nnc(SCC(=O)Nc3ccc(I)cc3)o2)c1	x	89.7*	-4.6
Cc1sc2ncnc(SCC(=O)Nc3cccc(C(F)(F)F)c3)c2c1C	x	-3.4	-1.9
COc1cc(NC(=O)COc2cc(Cl)c(Cl)cc2Cl)ccc1NC(=O)c1cc2ccccc2o1	x	u	-4.2
COc1ccc(NC(=O)c2ccco2)cc1NC(=O)CSc1ccc(Cl)cc1	x	14.8	-0.4
Nc1cccc(S(=O)(=O)NCc2ccco2)c1	x	19.2	x
